PTK2B oligo ant: blocks oligomerization of human Pyk2 in cells. Q14289. Q293 cells, Pyk2 FERM NanoBiT luminescence; stronger effect = lower value. z-score (the deposit names both 25 µM and 10 µM). 99,000 tested, 0.83% active;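 active = Z-score of -3 or lower, scaled per plate to the spread of control and sample wells; inactive = z-score above -3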;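 also: negative z-score means lost luminescence so less FERM oligomerization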
Target sequence (Q14289 whole entry, looked up): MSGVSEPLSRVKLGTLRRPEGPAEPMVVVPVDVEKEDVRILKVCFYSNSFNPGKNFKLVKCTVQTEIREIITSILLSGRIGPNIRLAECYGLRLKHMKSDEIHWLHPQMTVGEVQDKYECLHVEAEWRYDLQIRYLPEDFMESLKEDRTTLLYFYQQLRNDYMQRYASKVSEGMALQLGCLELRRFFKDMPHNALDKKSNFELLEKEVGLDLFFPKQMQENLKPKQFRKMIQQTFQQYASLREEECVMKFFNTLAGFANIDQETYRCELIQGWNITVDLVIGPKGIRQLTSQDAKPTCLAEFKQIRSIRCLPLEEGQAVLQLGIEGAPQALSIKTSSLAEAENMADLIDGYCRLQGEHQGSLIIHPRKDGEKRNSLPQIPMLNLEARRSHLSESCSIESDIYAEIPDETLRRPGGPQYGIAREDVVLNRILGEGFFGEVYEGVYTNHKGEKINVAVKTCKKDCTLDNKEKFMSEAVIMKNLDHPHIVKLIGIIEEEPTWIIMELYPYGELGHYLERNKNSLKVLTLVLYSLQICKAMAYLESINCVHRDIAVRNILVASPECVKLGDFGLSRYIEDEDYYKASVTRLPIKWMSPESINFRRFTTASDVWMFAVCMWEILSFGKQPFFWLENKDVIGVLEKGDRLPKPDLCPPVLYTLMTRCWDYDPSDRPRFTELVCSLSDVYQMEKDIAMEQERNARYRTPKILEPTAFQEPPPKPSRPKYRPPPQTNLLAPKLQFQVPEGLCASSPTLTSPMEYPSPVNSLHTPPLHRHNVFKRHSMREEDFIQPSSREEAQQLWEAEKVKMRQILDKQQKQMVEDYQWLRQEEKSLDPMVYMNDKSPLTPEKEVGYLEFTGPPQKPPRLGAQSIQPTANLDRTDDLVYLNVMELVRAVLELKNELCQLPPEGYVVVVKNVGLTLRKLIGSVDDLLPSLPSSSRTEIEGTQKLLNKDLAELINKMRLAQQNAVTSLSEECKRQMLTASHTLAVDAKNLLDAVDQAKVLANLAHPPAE
Cav3 T inh: human Cav3.2 channel inhibition, primary screen; O95180; Cav3.2-expressing cells, Fluo-4 calcium fluorescence FDSS; stronger effect = lower value; B-score at 10 µM; 100,000 tested, 4% active; AID 449739;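 active = single-dose well whose peak fluorescence ratio is a statistical outlier from its plate by either plate-standardised score or position-corrected B-score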
M1 antagonist: M1 muscarinic receptor (rat) antagonism | P08482 | CHO-M1 cells, Fluo-4 calcium, ACh EC80 antagonist mode; stronger effect = lower value | B-score at 10 µM | 64,000 tested, 3.4% active | AID 628;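 active = calcium fluorescence response, raw or row-and-column corrected B-score, differing from the plate sample mean either way at a set confidence level, mostly lower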
M1 ag: activates the M1 muscarinic receptor | AID 626 | 64,000 tested, 3% active | B-score at 10 µM | CHO-M1 cells, Fluo-4 calcium fluorescence, agonist mode; stronger effect = higher value;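 active = fluorescence rise, raw or as B-score row- and column-corrected plate score, outside the 99.7% band of its plate's samples, either direction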
Numbers stand for hits; i = inactive; nt = no result shown. Compounds with a hit are over-represented: about 7.1% of the library has one in this group of screens.

SMILES	PTK2B oligo ant	Cav3 T inh	M1 antagonist	M1 ag
CCO[C@@H]1OC(C(=O)O)=C[C@H](c2ccc3c(c2)OCO3)[C@H]1CCCO	nt	i	nt	nt
CC(C)n1nc(C(=O)Nc2nnc(SCc3c(Cl)cccc3Cl)s2)c2ccccc2c1=O	i	i	nt	nt
CCOC(=O)NC(Nc1nnc(SCC)s1)(C(F)(F)F)C(F)(F)F	i	i	i	i
CC1CCCC(NC(=O)CSc2nnnn2C)C1C (centres undefined)	i	-4.68	i	i
COc1ccc(NC(=O)CSc2nc(C)c3c(c2C#N)CCCC3)cc1	i	i	nt	nt
Cc1c(CCCC(=O)O)sc(N)c1C(=O)c1cccc(C(F)(F)F)c1	nt	i	nt	nt
CCC(C(=O)O/N=C(\N)c1ccccc1)c1ccccc1 (centres undefined)	i	-3.6	nt	nt
Cc1cc(C)nc(NN2C(=O)/C(=C/c3ccc(O)cc3)SC2=S)n1	-3.5	i	nt	nt
O=S(=O)(CCSc1nc2ccccc2o1)c1nc2ccccc2s1	-3.1	i	i	i
CCOC(=O)c1cccc(NC(=O)CSc2nnc(CNc3ccc(C)cc3)n2CC)c1	i	-4.11	i	i
COc1cc(/C=C(\C#N)c2nc3ccc(C)cc3[nH]2)c([N+](=O)[O-])cc1OC	i	i	nt	nt
O=C(NNc1cccc(Cl)n1)c1ccc(Cl)cc1Cl	i	i	nt	nt
Cn1c(=O)c2c(nc(CN3CCc4ccccc4C3)n2Cc2cccc(Cl)c2)n(C)c1=O	nt	-4.2	i	i
CC(C)C(NC(=O)CSc1ccc(Cl)cc1)C(C)C	i	i	nt	nt
CCCCSc1nc2c(cnn2-c2ccc(Cl)cc2)c(=O)[nH]1	i	i	i	5.62
Oc1ccc(CNc2ccccc2)c2cccnc12	i	i	i	i
Cn1c(-c2cc3ccc(OC(=O)C(C)(C)C)cc3oc2=O)nc2ccccc21	i	i	nt	nt
CCC(C(=O)O/N=C(\N)c1ccc(Cl)cc1)c1ccccc1 (centres undefined)	i	-5.6	nt	nt
CCCn1c(NCc2cc(OC)ccc2OC)nc2ccccc21	i	-4.8	i	i
Cc1cc(Cl)ccc1OC(C)C(=O)N1CCCN(C(=O)C(C)Oc2ccc(Cl)cc2C)CC1 (centres undefined)	i	-5.4	nt	nt
Oc1sc(C=Nc2ccccc2)c2ccccc12	i	-5.08	nt	nt
O=C(c1ccco1)N1c2ccccc2Sc2ccccc21	i	-4.66	i	i
Clc1ccc(OCc2nnc(SCc3nnc(-c4ccccc4)o3)o2)c(Cl)c1	i	-6.15	i	i
COc1ccc(O)c(/C=c2/sc3nc4cc(C)c(C)cc4n3c2=O)c1	i	i	i	i
CCN1CCN(C(C)C(=O)Nc2c(C)n(C)n(-c3ccccc3)c2=O)CC1 (centres undefined)	i	i	nt	nt
SMILES	PTK2B oligo ant	Cav3 T inh	M1 antagonist	M1 ag
COCCSc1nnc(NC(=O)C(C)(C)C)s1	i	i	nt	nt
COc1ccc(C2NC(=O)c3sc(=S)n(-c4ccccc4)c3N2)cc1 (centres undefined)	i	-8.4	nt	nt
CN1C(=O)CC(C(=O)O)SC1=Nc1cc(Cl)cc(Cl)c1 (centres undefined)	i	nt	nt	nt
CC(C)n1nnnc1SCC(=O)NCc1ccc2c(c1)OCO2	i	i	nt	nt
O=c1ccn(-c2cccc(C(F)(F)F)c2)nc1-c1ccn(-c2ccccc2F)n1	i	-8	nt	nt
CC1(c2nnc(Cc3ccccc3)o2)CC(c2cccnc2)=NO1 (centres undefined)	nt	i	nt	nt
COc1ccc(NC(=O)c2ccccc2O)c(OC)c1	i	i	nt	nt
COc1ccc(-n2ccc(-c3nn(-c4cccc(C(F)(F)F)c4)ccc3=O)n2)cc1	i	-4.4	nt	nt
CCOC(=O)c1cnc(NCc2ccccc2)nc1C	i	i	i	i
CCOC(=O)c1sc(NC(=O)Cn2nnc3sc4c(c3c2=O)CCCC4)nc1C	i	-4.6	nt	nt
CCCn1c(SCC#N)nc2c(c1=O)C1(CCCC1)Cc1ccccc1-2	i	-4.2	i	i
Cc1cccc(NC(=O)CN2C(=O)COc3ccc(Cl)cc32)c1C	nt	-5.35	i	i
Cc1nnc(SC(=O)N2c3ccccc3Sc3ccccc32)s1	i	i	i	i
Cc1ccc(N2CCN(C(=O)c3ccccc3NC(=O)/C=C\C(=O)O)CC2)cc1	i	i	nt	nt
COc1ccc(C2=CC(c3ccc(OC)c(OC)c3)n3nnnc3N2)c(OC)c1 (centres undefined)	i	i	i	i
Cc1cc(N2CCN(c3ccccc3Cl)CC2)n2cc(-c3ccccc3)nc2n1	i	-4.3	nt	nt
Cc1ccc2oc(=O)c3cnn(CC(=O)N4CCCc5ccccc54)c3c2c1	nt	i	2.1	i
CCc1cccc(NC(=O)CCSCCC(=O)Nc2cccc(CC)c2)c1	i	-7.5	nt	nt
O=C(NCc1ccccc1)c1ccc(-c2ccccc2F)o1	i	-4.2	i	i
COc1ccc(-n2c(C)c3c(OC)cccc(=O)c3c2C)cc1	i	nt	nt	nt
C/C=C1\C(OC2OC(CO)C(O)C(O)C2O)OC=C(C(=O)OC)C1CC(=O)OCC1C(C)C(OC(=O)CC2C(C(=O)OC)=COC(OC3OC(CO)C(O)C(O)C3O)/C2=C\C)CC1C(CO)CO (centres undefined)	nt	i	nt	nt
CCOc1ccc(-c2[nH]ncc2Oc2ccccc2OC)c(O)c1	-3.02	i	i	i
CCCCc1ccc(S(=O)(=O)NCCc2ccncc2)cc1	i	-3.6	i	i
CCO[C@H]1OC(C(=O)O)=C[C@@H](c2ccccc2)[C@@H]1CCCO	nt	i	nt	nt
COc1ccc(NC(=O)c2cnc3sccn3c2=O)cc1OC	nt	nt	i	i
SMILES	PTK2B oligo ant	Cav3 T inh	M1 antagonist	M1 ag
CCOC(=O)N1CCN(C(=O)CN(C2CCCCC2)S(=O)(=O)c2c(C)cc(C)cc2C)CC1	i	i	nt	nt
CCCN(CCC)C(=O)Cc1coc2ccc3ccccc3c12	i	-6.3	nt	nt
Nc1ccc(Cl)cc1/C(=N/O)c1ccccc1	i	i	i	i
CS(=O)(=O)N1c2ccccc2[C@]2([C@@]34C[C@H]5C(=O)N[C@@H](Cc6ccccc6)C(=O)N5[C@@H]3N(S(C)(=O)=O)c3ccccc34)C[C@H]3C(=O)N[C@@H](Cc4ccccc4)C(=O)N3[C@H]12	nt	i	nt	nt
Cc1ccc(NCc2nnc(SCCN3CCCCC3)n2CC2CCCO2)c(C)c1 (centres undefined)	i	i	i	i
NC(=O)C(c1ccc(Cl)cc1)c1ccc(Sc2ccc(Cl)cc2)nn1 (centres undefined)	i	-4.3	nt	nt
O=C(COC(=O)Cc1ccsc1)NC1CCCCCC1	i	i	i	i
CCSc1nnc(NC(=O)CSc2c(Cl)cccc2Cl)s1	-3.18	i	nt	nt
CCN(CC)CCN1C(=O)C(=O)/C(=C(/O)c2ccc(F)cc2)C1c1ccncc1 (centres undefined)	nt	nt	i	i
O=C(CCc1nc(-c2ccccc2F)no1)NCCc1ccccc1Cl	i	-7.8	i	i
CCn1c(NCc2cc(OC)ccc2OC)nc2ccccc21	i	i	i	i
Cc1cccc(OCC(=O)NC(=S)Nc2ccc(S(=O)(=O)NC3CCCCC3)cc2)c1	i	i	nt	nt
Cc1ccc2c(CC(=O)N3CCN(S(=O)(=O)c4ccc5c(c4)OCCO5)CC3)coc2c1	i	-5.56	i	i
S=C(NC1CCCCC1)N(CCc1nc2ccccc2[nH]1)C1CCCC1	i	-8.31	nt	nt
COc1ccc(CCNC(=O)C2CCN(Cc3nc(-c4ccccc4F)oc3C)CC2)cc1OC	i	i	i	i
COc1ccccc1S(=O)(=O)Cc1ccc(C(=O)N2CCN(c3ccccc3)CC2)o1	i	i	i	i
Cc1ccc(C(=O)c2oc3ccccc3c2N)cc1	i	i	nt	nt
CCOCCn1c(CN2CCCCC2C)nc2c1c(=O)n(C)c(=O)n2C (centres undefined)	nt	nt	-3.2	i
O=C(Nc1nc(=S)ss1)c1ccc(Cl)cc1Cl	i	-11	nt	nt

Assay outcomes: PubChem BioAssay, several laboratories
